Source: PubChem
Shiga inhibitor: blocks Shiga toxin action in Vero cells | Vero cells, Shiga toxin protein synthesis inhibition reporter | AID 2315 | inhibition, % at 38.7 µM | hit rate 9.2% among 290,000; in the data active = inhibition mostly above about 28%, no sharp cut-off; inactive = mostly below about 43%; also: 0% is about no effect
Sm TGR inh: S. mansoni TGR enzyme inhibition. Q962Y6. purified TGR, DTNB reduction, TNB absorbance 405 nm. hit rate 3% among 360,000. Potency, µM (series often up to 114 µM), for inactives: at the highest dose activity change, negative = inhibition, actives largely listed as inhibitors. AID 485364; active = well fitted inhibition curve with a large enough effect; inconclusive = small, poorly fitted or top-dose-only effect; inactive = no such curve, though single readings can be large or run the other way; also: potency is read from the fitted curve at half-maximal effect; % is scaled to controls: 0 for no effect and ±100 for the full control effect; nearly all actives have a fitted effect of over 60% in size
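TGR 20 nM + NADPH 100 uM (dispensed conc.), cpd preinc 15 min RT; start with NADPH (500 uM addition) then DTNB (15 mM addition). Kinetic TNB absorbance, 405 nm filter. Four-parameter Hill fit across titration.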
CHX counter: counter-screen for Shiga toxin inhibitors: cycloheximide protein synthesis inhibition; cell reporter, cycloheximide protein synthesis inhibition counterscreen; max response, %; hit rate 12% among 300,000; in the data active = max response mostly above about 13%, no sharp cut-off; inactive = mostly below about 14%; also: read at 38.3 µM for the half of the compounds with a filed dose; 0% is about no effect
FMDV inh: foot and mouth disease virus antiviral activity; hit rate 1.2% among 410,000; Potency, µM (titrated, usually from 57.9 µM), for inactives: at the highest dose activity change, negative = inhibition, actives largely listed as inhibitors; AID 1159524; FMDV antiviral cell-based qHTS; calls by dose curve; tested in HEK293T cells; also: read-out not given here; potency is read from the fitted curve at half-maximal effect; % is scaled to controls: 0 for no effect and ±100 for the full control effect; nearly all actives have a fitted effect of over 45% in size
An asterisk follows results filed as active; u = inconclusive; x = no result shown. Rows were chosen to be rich in hits. Some 12% of all compounds tested hit in one or more screens of this group.

SMILES | Shiga inhibitor | Sm TGR inh | CHX counter | FMDV inh
CCc1ccc(NC(=O)CC2C(=O)N(c3cccc(OC)c3)C(=O)N2C2CCCC2)cc1 (stereo not given) | x | -4% | x | 2%
CCCCOc1ccc(N=Nc2ccc(N)nc2N)cn1 | 29 | -22% | 18* | 36%
Nc1nonc1-c1nc2ccccc2n1Cc1c(Cl)cccc1Cl | x | -18% | x | 0%
CN(C)S(=O)(=O)c1ccc(N2CCCC2)c(C(=O)Nc2nc3ccc(F)cc3s2)c1 | 37* | 3% | 14* | 35%
O=C(CSc1cn[nH]n1)Nc1nc2ccccc2s1 | 53* | -3% | 27* | 53%
Cc1cccc(-n2c(C)nc3cc(C(=O)NC4CCCCCC4)ccc32)c1 | x | 5% | x | 17%
O=C(Nc1cccnc1)c1ccc(Cl)c(S(=O)(=O)N2CCOCC2)c1 | -8 | -15% | -5 | 43%
CC(C)c1ccc(NC(=O)C2=NNC(=O)CC2)cc1 | 97* | 0% | 38* | 62%
COc1cc(NC2c3ccccc3C(=O)N2c2cc(C)ccn2)cc(OC)c1OC (stereo not given) | 58* | -3% | 23* | -8%
Cc1ccc(C)c(N2CCN(C(=O)c3cnc4c(-c5ccccc5)c(C)nn4c3C)CC2)c1 | x | -1% | x | 0%
COc1ccc(C(=O)CC(=O)C(=O)Nc2ccc(C)c(C)c2)cc1 | 94* | 0% | 18* | -18%
O=C(NCc1ccco1)c1cccc(S(=O)(=O)N2CCCCC2)c1 | 24 | 25µM* | -1 | 8%
CCOc1ccccc1C1C2CCCCC2(O)CCN1C(=O)c1cccs1 (stereo not given) | 55* | 1% | 44* | 34%
Cc1cccc(C)c1OCC(=O)Nc1ccccc1C(F)(F)F | 4 | 10% | -2 | -1%
CCOC(=O)C1CCCN(C(=O)c2nn(-c3ccc(C)cc3)c(=O)c3c2c2ccccc2n3C)C1 (stereo not given) | x | -1% | x | u
COc1ccccc1C(=O)NC(=S)Nc1ccc(N2CCN(C(=O)c3ccco3)CC2)cc1 | -4 | -33% | 1 | u
CCCCNC(=O)c1nn(-c2ccc(C)cc2)c(=O)n(C)c1=O | x | 6% | x | 12%
CSc1nc(N)n2nc(C(C)(C)C)cc2n1 | 26 | 16% | 15* | 26%
Cc1ccc2sc(NNC(=O)c3cc(-c4cccs4)nc4ccccc34)nc2c1C | -7 | -5% | -2 | x
COc1ccccc1OCCNC(=O)c1ccco1 | 22 | 5% | 9 | 10%
CC1=Nc2ccccc2N=C(NC(=O)/C=C/C(=O)O)C1c1ccccc1 (stereo not given) | 77* | 0% | 40* | 9%
CC1(C)CC(=O)C(N=Nc2cc(Cl)c(Cl)c(Cl)c2)=C(O)C1 | -10 | -1% | -3 | 28%
Cn1c(=O)c(/C=C/c2ccccc2)nc2ccccc21 | 73* | 2% | 34* | -10%
CSc1ccccc1C(=O)C1CCCN(C(=O)c2cc(C(C)C)no2)C1 (stereo not given) | 27 | 22µM* | -1 | -20%
CC(=O)C1=C(C)OC(N)=C(C#N)C1c1cccc([N+](=O)[O-])c1 (stereo not given) | -8 | 14µM* | -2 | -28%
SMILES | Shiga inhibitor | Sm TGR inh | CHX counter | FMDV inh
CCC/C=N/NC(=O)c1cccc(Br)c1 | -6 | 13% | 9 | -2%
CCc1ccccc1NC(=O)Cn1cc2c(n1)CCC(C)C2 (stereo not given) | x | -10% | x | 20%
COc1ccccc1CN(CC(=O)NCc1ccco1)C(=O)CNS(=O)(=O)c1ccccc1 | -8 | 50µM* | -4 | -12%
CCOC(=O)C1=C(O)/C(=C\c2cc(C)n(-c3ccc(F)cc3)c2C)N=C1C | 11 | 14µM* | 14 | -16%
CCn1ccc2c(OCC(=O)Nc3ccccc3C(F)(F)F)cccc2c1=O | x | 8% | x | 32µM*
O=C(NCC1CCCO1)C(c1ccncc1)N(Cc1cccs1)C(=O)CN1C(=O)c2ccccc2S1(=O)=O (stereo not given) | 30 | -24% | 11* | -11%
CCCCCC(=O)Nc1ccc(N2CCN(CC)CC2)c(Cl)c1 | 103* | -1% | 60* | u
C/C(=N\NC(=O)c1c(Cl)cnn1C)c1cccc(NC(=O)C(C)C)c1 | -5 | 0% | 1 | -17%
COc1cc(NC(=O)Cn2c(=O)n(Cc3ccccc3OC)c(=O)c3cccnc32)cc(OC)c1 | x | 2% | x | u
Cc1ccc(S(=O)(=O)c2nnn(CC(=O)Nc3ccccc3C)c2N)cc1 | x | -7% | x | -2%
O=C(O)C1CC(=O)n2c(nc3ccccc32)S1 (stereo not given) | 26 | 4% | 1 | -16%
Cc1ccc(C(=O)N2CCn3c(C)ccc3C2C)cc1 (stereo not given) | 20 | 22µM* | 14 | -20%
CC(/C=C/c1ccco1)=N/NC(=O)CNc1ccccc1C | -8 | 35µM* | -2 | 3%
Cc1ccc(NC(=O)CN2CCSc3ccc(S(=O)(=O)N4CCCC4)cc32)cc1C | x | 9% | x | 0%
CCc1cc(-c2[nH]ncc2-c2ccc3c(c2)OCO3)c(O)cc1O | -15 | 6% | -5 | x
